# Data from PubChem BioAssay AID1159580 (chemical genetic matrix, 2015).
# Where “and” joins values, the source holds several entries; their conditions need not be identical. Equal entries are not always repeated. About 2,000 (36%) of roughly 5,500 compounds were called active. Another 18% or so got no clear call; they are omitted. Cut-off read from the data, not from the text of the source: active = normalized growth mostly below about 0.91 (no sharp cut-off); inconclusive = no clear call, values can overlap the other calls; inactive = mostly above about 0.92. This is one part of the list.
# Assay: chemical genetic growth profiling, strain panel (AID 1159580);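 note: tested at 20 µM; growth read once vehicle control cultures reached saturation at 30 °C; 1 = growth at the plate median or of vehicle wells; lower values mean less growth of the strain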
# Conditions: growth OD
smiles,measurement,setting,value
CCCCC[C@H]1C(=O)O[C@H](C)[C@H](NC(=O)c2cccc(NC=O)c2O)C(=O)O[C@@H](C)[C@@H]1OC(=O)CC(C)C,normalized growth,"S. cerevisiae deletion strains, locus YBR021W, strain FUR4, stronger effect = lower value",0.965 (inactive)
same,normalized growth,"S. cerevisiae deletion strains, locus YBR229C, strain ROT2, stronger effect = lower value",0.949 (inactive)
same,normalized growth,"S. cerevisiae deletion strains, locus YCL029C, strain bik1, stronger effect = lower value",0.922 (inactive)
same,normalized growth,"S. cerevisiae deletion strains, locus YDL035C, strain GPR1, stronger effect = lower value",0.839 (active)
same,normalized growth,"S. cerevisiae deletion strains, locus YDL074C, strain BRE1, stronger effect = lower value",0.797 (inactive)
same,normalized growth,"S. cerevisiae deletion strains, locus YDL101C, strain DUN1, stronger effect = lower value",0.936 (inactive)
same,normalized growth,"S. cerevisiae deletion strains, locus YDL134C, strain PPH21, stronger effect = lower value",0.86 (active)
same,normalized growth,"S. cerevisiae deletion strains, locus YDL185W, strain tfp1, stronger effect = lower value",0.919 (inactive)
same,normalized growth,"S. cerevisiae deletion strains, locus YDL192W, strain arf1, stronger effect = lower value",0.91 (active)
same,normalized growth,"S. cerevisiae deletion strains, locus YDR101C, strain arx1, stronger effect = lower value",0.93 (inactive)
same,normalized growth,"S. cerevisiae deletion strains, locus YDR162C, strain NBP2, stronger effect = lower value",0.905 (inactive)
same,normalized growth,"S. cerevisiae deletion strains, locus YDR318W, strain mcm21, stronger effect = lower value",0.908 (active)
same,normalized growth,"S. cerevisiae deletion strains, locus YDR388W, stronger effect = lower value",0.913 (active)
same,normalized growth,"S. cerevisiae deletion strains, locus YDR502C, strain sam2, stronger effect = lower value",0.939 (inactive)
same,normalized growth,"S. cerevisiae deletion strains, locus YEL061C, strain CIN8, stronger effect = lower value",0.936 (inactive)
same,normalized growth,"S. cerevisiae deletion strains, locus YER110C, stronger effect = lower value",0.979 (inactive)
same,normalized growth,"S. cerevisiae deletion strains, locus YER155C, strain BEM2, stronger effect = lower value",0.978 (inactive)
same,normalized growth,"S. cerevisiae deletion strains, locus YER167W, strain BCK2, stronger effect = lower value",0.904 (active)
same,normalized growth,"S. cerevisiae deletion strains, locus YGL078C, strain dbp3, stronger effect = lower value",0.895 (active)
same,normalized growth,"S. cerevisiae deletion strains, locus YGL086W, strain mad1, stronger effect = lower value",0.923 (active)
same,normalized growth,"S. cerevisiae deletion strains, locus YGL248W, strain PDE1, stronger effect = lower value",0.912 (inactive)
same,normalized growth,"S. cerevisiae deletion strains, locus YGR135W, strain pre9, stronger effect = lower value",0.891 (active)
same,normalized growth,"S. cerevisiae deletion strains, locus YGR252W, strain gcn5, stronger effect = lower value",0.684 (active)
same,normalized growth,"S. cerevisiae deletion strains, locus YHR030C, strain SLT2, stronger effect = lower value",0.947 (inactive) and 0.873 (inactive)
same,normalized growth,"S. cerevisiae deletion strains, locus YHR079C, strain IRE1 (second series), stronger effect = lower value",0.943 (inactive)
same,normalized growth,"S. cerevisiae deletion strains, locus YHR079C, strain IRE1, stronger effect = lower value",0.863 (inactive)
same,normalized growth,"S. cerevisiae deletion strains, locus YHR094C, strain hxt1, stronger effect = lower value",0.933 (inactive)
same,normalized growth,"S. cerevisiae deletion strains, locus YHR129C, strain ARP1, stronger effect = lower value",0.904 (active)
same,normalized growth,"S. cerevisiae deletion strains, locus YHR200W, strain rpn10, stronger effect = lower value",0.904 (active)
same,normalized growth,"S. cerevisiae deletion strains, locus YIL066C, strain RNR3, stronger effect = lower value",0.88 (inactive)
same,normalized growth,"S. cerevisiae deletion strains, locus YIL073C, strain SPO22, stronger effect = lower value",0.844 (inactive)
same,normalized growth,"S. cerevisiae deletion strains, locus YIL125W, strain kgd1, stronger effect = lower value",0.896 (active)
same,normalized growth,"S. cerevisiae deletion strains, locus YIR030C, strain dcg1, stronger effect = lower value",0.946 (inactive)
same,normalized growth,"S. cerevisiae deletion strains, locus YJL095W, strain BCK1, stronger effect = lower value",0.875 (inactive) and 0.859 (active)
same,normalized growth,"S. cerevisiae deletion strains, locus YJL134W, strain LCB3, stronger effect = lower value",0.932 (inactive)
same,normalized growth,"S. cerevisiae deletion strains, locus YJL168C, strain set2, stronger effect = lower value",0.933 (inactive)
same,normalized growth,"S. cerevisiae deletion strains, locus YJL187C, strain SWE1 (second series), stronger effect = lower value",0.889 (inactive)
same,normalized growth,"S. cerevisiae deletion strains, locus YJR043C, strain POL32, stronger effect = lower value",0.838 (active)
same,normalized growth,"S. cerevisiae deletion strains, locus YJR066W, strain TOR1, stronger effect = lower value",0.861 (inactive)
same,normalized growth,"S. cerevisiae deletion strains, locus YKL068W, stronger effect = lower value",1.02 (inactive)
same,normalized growth,"S. cerevisiae deletion strains, locus YKL085W, strain MDH1 (second series), stronger effect = lower value",0.961 (inactive)
same,normalized growth,"S. cerevisiae deletion strains, locus YKL085W, strain MDH1, stronger effect = lower value",0.961 (inactive)
same,normalized growth,"S. cerevisiae deletion strains, locus YKL190W, strain CNB1, stronger effect = lower value",0.933 (inactive)
same,normalized growth,"S. cerevisiae deletion strains, locus YKR001C, strain vps1, stronger effect = lower value",0.922 (inactive)
same,normalized growth,"S. cerevisiae deletion strains, locus YLR039C, strain RIC1, stronger effect = lower value",0.933 (inactive)
same,normalized growth,"S. cerevisiae deletion strains, locus YLR058C, strain SHM2, stronger effect = lower value",0.932 (inactive)
same,normalized growth,"S. cerevisiae deletion strains, locus YLR102C, strain apc9, stronger effect = lower value",0.944 (inactive)
same,normalized growth,"S. cerevisiae deletion strains, locus YLR113W, strain HOG1, stronger effect = lower value",0.777 (active)
same,normalized growth,"S. cerevisiae deletion strains, locus YLR262C, strain YPT6, stronger effect = lower value",0.84 (inactive)
same,normalized growth,"S. cerevisiae deletion strains, locus YLR268W, strain sec22, stronger effect = lower value",0.923 (inactive)
same,normalized growth,"S. cerevisiae deletion strains, locus YLR330W, strain CHS5, stronger effect = lower value",0.962 (inactive)
same,normalized growth,"S. cerevisiae deletion strains, locus YLR342W, strain FKS1 (second series), stronger effect = lower value",0.887 (inactive)
same,normalized growth,"S. cerevisiae deletion strains, locus YLR371W, strain rom2, stronger effect = lower value",0.921 (inactive)
same,normalized growth,"S. cerevisiae deletion strains, locus YLR418C, strain cdc73, stronger effect = lower value",0.893 (inactive)
same,normalized growth,"S. cerevisiae deletion strains, locus YML016C, strain PPZ1, stronger effect = lower value",0.946 (inactive)
same,normalized growth,"S. cerevisiae deletion strains, locus YML032C, strain rad52, stronger effect = lower value",0.83 (active)
same,normalized growth,"S. cerevisiae deletion strains, locus YML124C, strain tub3, stronger effect = lower value",0.943 (inactive)
same,normalized growth,"S. cerevisiae deletion strains, locus YMR078C, strain ctf18, stronger effect = lower value",0.9 (active)
same,normalized growth,"S. cerevisiae deletion strains, locus YMR223W, strain ubp8, stronger effect = lower value",0.88 (active)
same,normalized growth,"S. cerevisiae deletion strains, locus YMR263W, strain SAP30, stronger effect = lower value",0.921 (inactive)
same,normalized growth,"S. cerevisiae deletion strains, locus YMR307W, strain GAS1, stronger effect = lower value",0.616 (inactive)
same,normalized growth,"S. cerevisiae deletion strains, locus YNL067W, strain RPL9B, stronger effect = lower value",0.921 (inactive)
same,normalized growth,"S. cerevisiae deletion strains, locus YNL183C, strain NPR1, stronger effect = lower value",0.827 (active)
same,normalized growth,"S. cerevisiae deletion strains, locus YNL233W, strain BNI4, stronger effect = lower value",0.914 (inactive)
same,normalized growth,"S. cerevisiae deletion strains, locus YNL250W, strain rad50, stronger effect = lower value",0.853 (active)
same,normalized growth,"S. cerevisiae deletion strains, locus YNL271C, strain bni1, stronger effect = lower value",0.9 (active)
same,normalized growth,"S. cerevisiae deletion strains, locus YNL298W, strain CLA4, stronger effect = lower value",0.891 (active)
same,normalized growth,"S. cerevisiae deletion strains, locus YNL307C, strain MCK1, stronger effect = lower value",0.967 (inactive)
same,normalized growth,"S. cerevisiae deletion strains, locus YNL322C, strain KRE1, stronger effect = lower value",0.937 (inactive)
same,normalized growth,"S. cerevisiae deletion strains, locus YNR052C, strain pop2, stronger effect = lower value",0.874 (active)
same,normalized growth,"S. cerevisiae deletion strains, locus YOL006C, strain TOP1, stronger effect = lower value",0.736 (inactive)
same,normalized growth,"S. cerevisiae deletion strains, locus YOL012C, strain htz1",0.619 (inactive)
same,normalized growth,"S. cerevisiae deletion strains, locus YOL147C, strain pex11, stronger effect = lower value",0.942 (inactive)
same,normalized growth,"S. cerevisiae deletion strains, locus YOR061W, strain CKA2, stronger effect = lower value",0.895 (inactive)
same,normalized growth,"S. cerevisiae deletion strains, locus YOR069W, strain VPS5, stronger effect = lower value",0.932 (inactive)
same,normalized growth,"S. cerevisiae deletion strains, locus YOR136W, strain idh2, stronger effect = lower value",0.983 (inactive)
same,normalized growth,"S. cerevisiae deletion strains, locus YOR144C, strain elg1, stronger effect = lower value",0.933 (active)
same,normalized growth,"S. cerevisiae deletion strains, locus YOR184W, strain ser1, stronger effect = lower value",0.674 (active)
same,normalized growth,"S. cerevisiae deletion strains, locus YOR231W, strain MKK1, stronger effect = lower value",0.864 (inactive)
same,normalized growth,"S. cerevisiae deletion strains, locus YOR316C, strain cot1, stronger effect = lower value",0.945 (inactive)
same,normalized growth,"S. cerevisiae deletion strains, locus YPL256C, strain CLN2, stronger effect = lower value",0.912 (inactive)
same,normalized growth,"S. cerevisiae deletion strains, locus YPR119W, strain clb2, stronger effect = lower value",0.939 (inactive)
same,normalized growth,"S. cerevisiae deletion strains, locus YPR141C, strain kar3, stronger effect = lower value",0.9 (active)
same,normalized growth,"S. cerevisiae deletion strains, locus YPR163C, strain tif3, stronger effect = lower value",0.893 (active)
same,normalized growth,"S. cerevisiae deletion strains, locus YPR167C, strain met16, stronger effect = lower value",0.939 (inactive)
same,normalized growth,"S. cerevisiae deletion strains, strain wtn01, stronger effect = lower value",0.901 (inactive)
same,normalized growth,"S. cerevisiae strains, strain wild type, stronger effect = lower value",0.895 (active)
